Laboratory results taken from PubChem BioAssay.
A number with no mark means an inactive call. The rule behind the calls is not given here.

Molecular target: Pantothenate synthetase (Mycobacterium tuberculosis (strain ATCC 25618 / H37Rv)) (UniProt P9WIL5)
Test: Recombinant Mtb pantothenate synthetase (PanC) inhibitors, coupled enzyme, confirmatory (AID 375);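 note: 0% = full reaction with vehicle and 100% = no enzyme background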
Details: coupled enzyme assay; at 10 µM, stronger effect = higher value

Sequence of Pantothenate synthetase (Mycobacterium tuberculosis (strain ATCC 25618 / H37Rv)) (P9WIL5 whole entry, looked up): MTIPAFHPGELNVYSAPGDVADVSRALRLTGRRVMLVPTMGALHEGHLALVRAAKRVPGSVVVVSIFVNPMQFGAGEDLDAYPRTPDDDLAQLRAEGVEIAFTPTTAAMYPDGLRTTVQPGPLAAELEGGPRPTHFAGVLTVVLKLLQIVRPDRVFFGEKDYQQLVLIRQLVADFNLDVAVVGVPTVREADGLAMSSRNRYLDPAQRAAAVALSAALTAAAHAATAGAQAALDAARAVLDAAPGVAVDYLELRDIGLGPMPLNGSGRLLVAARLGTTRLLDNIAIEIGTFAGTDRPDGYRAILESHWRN

Going from `Cc1cccc(NC(=O)c2cnc3sccn3c2=O)n1` to `Cc1cc(C)n2nc(C(=O)NCc3ccco3)nc2n1`, the inhibition falls from 4% to 3%.

`COc1cccc(-c2cc(C(F)(F)F)nc(NCc3ccco3)n2)c1` and `Cc1cccc(C2CC(c3ccccc3)Nc3nc(N)nn32)c1` (stereo not given) are the same in inhibition: 0% for the first, 0% for the second.

`COc1cccc2c(=O)cc(C)n(CC(=O)Nc3ccc(C)c(C)c3)c12` and `Cc1ccccc1NC(=O)CSc1nnc(Cc2cccn2C)n1-c1ccc(F)cc1` are the same in inhibition: 0% for the first, 0% for the second.

`O=c1c2cc3ccccc3n2cnn1Cc1ccccc1F` and `CC(C(=O)O)c1ccc(-c2ccccc2)c(F)c1` (stereo not given) are the same in inhibition: 0% for the first, 0% for the second.

Compared with `CN1CCN(c2ncnc3c2cnn3-c2ccc(Cl)cc2)CC1`, `CC(C)c1ccc(-c2nc(N3CCOCC3)[nH]c(=O)c2C#N)cc1` is higher in inhibition: 1% for the first, 7% for the second.

`CC(NC(=O)OCc1ccccc1)C(=O)N1CC(O)CC1C(=O)O` (stereo not given) and `CC(=O)NC(Cc1ccc(C)cc1)C(=O)NC1CCN(C(=O)c2cnccn2)CC1` (stereo not given) are the same in inhibition: 0% for the first, 0% for the second.

First: Cc1ccnc(NC(=O)C2CCC(CNc3c(N4CCCC4)c(=O)c3=O)CC2)c1 (stereo not given)
Second: Cc1c(C(=O)O)oc2ccc(S(=O)(=O)NCCC3=CCCCC3)cc12
The inhibition of the first is lower: 0% for the first, 2% for the second.

`Cc1[nH]nc2c1C1(CCN(C(=O)c3ccccc3)CC1)C(C#N)=C(N)O2` and `O=C1NC2=C(C(=O)CCC2)C(c2ccc3ncccc3c2)N1` (stereo not given) are the same in inhibition: 0% for the first, 0% for the second.

Going from `CCOC(=O)c1sc(NC(=O)COC(=O)Cn2cnc3ccccc32)c(C(=O)OCC)c1C` to `CCN(CC)C(=O)COc1ccc2oc(C)c(C(=O)OC(C)C)c2c1`, the inhibition rises from 3% to 4%.

`CN1CCN(CC#CCC(O)(c2ccccc2)C2CCCC2)CC1` (stereo not given) and `Cc1ccc2cc(C(c3nnnn3CC3CCCO3)N3CCCC4(CCCCC4)C3)c(=O)[nH]c2c1` (stereo not given) are the same in inhibition: 0% for the first, 0% for the second.

`CC(C)=CC(=O)OCC(=O)NC(=O)NC(C)(C)C` and `O=C(CCC(=O)N(c1cccc(F)c1)C(C(=O)NC1CCCC1)c1ccncc1)Nc1cccnc1` (stereo not given) are the same in inhibition: 0% for the first, 0% for the second.

`CCC(=O)n1nc(-c2ccco2)nc1N` and `COc1cc2c(cc1OC)-c1nnc(-c3cccs3)n1C(C)(C)C2` are the same in inhibition: 0% for the first, 0% for the second.

`Nc1nonc1N1CCCCC1` showed an inhibition of 0%.
